# Experimental data published in PubChem BioAssay (EPA / NIEHS).
# Results filed as inconclusive are left out. Calls of active or inactive are those of the source. The calls were made as follows: active = hit-call score of the fitted dose curve at least 0.9, where 1 is the maximum; inconclusive = response in the unintended direction; inactive = score below 0.9.
# Target: Glucocorticoid receptor (Homo sapiens) (UniProt P04150)
# Assay: ATG_GR_TRANS: Attagene TRANS-FACTORIAL HepG2 Assay for human Glucocorticoid Receptor (GR) (AID 2282978);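 also: activators score as hits since higher reporter transcript over DMSO is fitted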
# Details: HepG2 Attagene TRANS GR reporter, mRNA transcription
# Summary of the method: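 Measurement of GAL4-UAS-driven reporter mRNA in human HepG2 liver cells 24 h post-dosing, using RT-PCR with fluorescent labelling and capillary electrophoresis; the transfected constructs report exogenous NR-GAL4 chimera activity, fitted upward against DMSO.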
# Sequence of Glucocorticoid receptor (Homo sapiens) (P04150 whole entry, looked up): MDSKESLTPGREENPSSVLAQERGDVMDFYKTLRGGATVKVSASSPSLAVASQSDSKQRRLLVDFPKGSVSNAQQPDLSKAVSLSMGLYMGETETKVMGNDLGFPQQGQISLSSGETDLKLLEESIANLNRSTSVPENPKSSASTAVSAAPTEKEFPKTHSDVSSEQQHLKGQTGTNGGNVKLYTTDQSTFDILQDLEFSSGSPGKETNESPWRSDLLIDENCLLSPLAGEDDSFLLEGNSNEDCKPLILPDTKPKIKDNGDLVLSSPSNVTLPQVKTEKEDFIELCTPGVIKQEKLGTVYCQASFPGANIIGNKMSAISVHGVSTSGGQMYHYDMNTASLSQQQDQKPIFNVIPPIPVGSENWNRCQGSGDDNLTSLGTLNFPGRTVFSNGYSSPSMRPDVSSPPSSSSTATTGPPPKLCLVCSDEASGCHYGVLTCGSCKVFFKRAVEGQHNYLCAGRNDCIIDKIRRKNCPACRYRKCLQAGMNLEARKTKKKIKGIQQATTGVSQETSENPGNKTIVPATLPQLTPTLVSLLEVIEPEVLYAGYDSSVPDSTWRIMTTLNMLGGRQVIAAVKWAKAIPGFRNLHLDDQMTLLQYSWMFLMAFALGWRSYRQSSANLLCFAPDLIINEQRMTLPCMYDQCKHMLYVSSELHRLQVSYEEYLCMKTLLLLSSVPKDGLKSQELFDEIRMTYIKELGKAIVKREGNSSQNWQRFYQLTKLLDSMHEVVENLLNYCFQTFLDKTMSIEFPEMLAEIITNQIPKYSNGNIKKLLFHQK
Compound,outcome,AC50
C=CC(C)C#N (stereo not drawn),inactive,–
CCCCC(CC)COC(=O)c1ccc(O)cc1 (stereo not drawn),inactive,–
CCOC(=O)[C@@H](C)Oc1ccc(Oc2nc3ccc(Cl)cc3o2)cc1,inactive,–
CC(C)(C)OC(=O)c1ccc(O)cc1,inactive,–
COc1cc(Cl)c(OC)cc1N,inactive,–
CN(C)CCOc1ccc(/C(=C(/CCCl)c2ccccc2)c2ccccc2)cc1,inactive,–
O=[N+]([O-])c1ccc(O)cc1C(F)(F)F,inactive,–
CCOC(=O)CC(C)O (stereo not drawn),inactive,–
COC(=O)c1ccc(OC)cc1,–,15.1 µM (active)
CCC(Cl)C(Cl)C(Cl)CC(Cl)C(Cl)C(C)Cl (stereo not drawn),inactive,–
COC(C)(C)CC(C)=O,inactive,–
CC(=O)O[C@H]1C[C@@H]2CC[C@@]1(C)C2(C)C,inactive,–
O=C(Nc1ccc2c(c1)Cc1ccccc1-2)C(F)(F)F,inactive,–
CC(=O)O[C@@H]1C[C@@H]2CC[C@@]1(C)C2(C)C,inactive,–
NCC1CCCC(CN)C1 (stereo not drawn),inactive,–
CCCCCCCCSCCO,inactive,–
CCCCCCC(O)CCCCCCCCCCC(=O)O (stereo not drawn),inactive,–
CC1C2CC(CC2C2CCCC(O)C2)C1(C)C (stereo not drawn),inactive,–
CCCCCCCCCCCC(=O)OC[C@@H](O)[C@H]1OC[C@H](O)[C@H]1O,inactive,–

Compound,outcome,AC50
CCc1cc(C(C)(C)C)c(O)c(C(C)(C)C)c1,inactive,–
C=CC(C)(O)CCC=C(C)C (stereo not drawn),inactive,–
CCOC(=O)CN,inactive,–
CCC1(c2ccccc2)C(=O)NCNC1=O,inactive,–
CCc1cc(Cc2cc(CC)cc(C(C)(C)C)c2O)c(O)c(C(C)(C)C)c1,inactive,–
CC1(C)C(=O)N(Cl)C(=O)N1Br,inactive,–
Cc1cc(C)nc(NS(=O)(=O)c2ccc(N)cc2)n1,inactive,–
Cc1cc(=O)oc2cc(N(C)C)ccc12,inactive,–
CSc1c(Cl)c(Cl)c(Cl)c(Cl)c1Cl,inactive,–
C=C1CC[C@H](O)C/C1=C/C=C1\CCC[C@]2(C)[C@@H]([C@H](C)/C=C/[C@H](C)C(C)C)CC[C@@H]12,inactive,–
IC(I)I,inactive,–
CC1(C)O[C@@H]2C[C@H]3[C@@H]4CCC5=CC(=O)C=C[C@]5(C)[C@@]4(F)[C@@H](O)C[C@]3(C)[C@]2(C(=O)CO)O1,–,0.488 µM (active)
O=C(Nc1ccc([N+](=O)[O-])cc1)Nc1ccc([N+](=O)[O-])cc1 (tested in a mixture with another compound),inactive,–
Cc1ccc(S(=O)(=O)Oc2ccc(N=Nc3ccc(-c4ccc(N=Nc5c(O)ccc6cc(S(=O)(=O)O)cc(S(=O)(=O)O)c56)c(C)c4)cc3C)cc2)cc1,inactive,–
CCCCCCCCCCCCN1CCCCCC1=O,inactive,–
CC1(C)C2=CCCC(C)(C)[C@]23CC[C@H]1C3,inactive,–
CCCCCCC(C)Nc1ccc(Nc2ccccc2)cc1 (stereo not drawn),inactive,–
CCOC(=O)c1ccc(N)cc1,inactive,–
CC(C=O)Cc1ccc(C(C)(C)C)cc1 (stereo not drawn),inactive,–
